Experimental findings from PubChem BioAssay (Tox21) are described below.

The nature of experiment [1]: Human pregnane X receptor (PXR) small molecule agonists, qHTS cell viability counter screen (AID 1346977). Note: nearly all actives have a fitted effect of over 50% in size. The method in brief:
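Cytotoxicity counter screen run in the same wells as the PXR luciferase assay, using PXR-Luc HepG2 cells in charcoal-stripped serum medium. Viability: CellTiter-Fluor fluorescence after 24hr compound treatment.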

The nature of experiment [2]: Caspase-3/7 induction in HepG2 cells by small molecules, qHTS assay (AID 1346978). Note: nearly all actives have a fitted effect of over 15% in size. The method, boiled down:
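Caspase-3/7 induction was measured by Caspase-Glo 3/7 luminescence (30 min, room temperature) after a 17 hr compound exposure of wild-type HepG2 cells seeded at 2,000 per well and pre-incubated 5 hr.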
(In general: In qHTS, concentration-response curves come from the screen itself.)

A short description of experiment [3]: Caspase-3/7 induction in CHO-K1 cells by small molecules, qHTS cell viability counter screen (AID 1346979). Note: nearly all actives have a fitted effect of over 35% in size. The method in brief: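 Cytotoxicity counter screen run in parallel with the caspase-3/7 assay: CHO-K1 cells, 16hr compound treatment at 37C, then CellTiter-Fluor for 1hr before fluorescence reading.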
The nature of experiment [4]: Caspase-3/7 induction in HepG2 cells by small molecules, qHTS cell viability counter screen (AID 1346981). Note: series mostly up to about 92 µM; nearly all actives have a fitted effect of over 30% in size. The method, boiled down: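 In this quantitative HTS counter screen, compounds delivered in DMSO were left on unmodified HepG2 cells for 16 hr at 37 C. Viability was then determined fluorometrically with CellTiter-Fluor, in parallel with caspase-3/7 induction in the same wells.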

In experiment [5] the target is Nuclear receptor subfamily 1 group I member 2 (Homo sapiens) (UniProt O75469). Put plainly: Human pregnane X receptor (PXR) small molecule agonists, qHTS assay (AID 1346982). Note: nearly all actives have a fitted effect of over 35% in size. Note: potency is the fitted concentration of half-maximal effect. The method, boiled down: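 Reporter HepG2 cells expressing PXR-Luc are cultured in charcoal-stripped FBS (5%), treated with compounds for 24 hr at 37 C, and assayed by ONE-Glo luminescence after 30 min at room temperature.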

The target of experiment [6] is Nuclear receptor subfamily 1 group I member 2 (Rattus norvegicus) (UniProt Q9R1A7). Put plainly: Rat pregnane X receptor (rPXR) activation by small molecules, qHTS assay (AID 1346983). Note: nearly all actives have a fitted effect of over 20% in size. The following applies: rPXR luciferase reporter cells, One-Glo luminescence, 24 h; max activation: stronger effect = higher value. The method in brief:
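Luminescent readout (One-Glo luciferase, 30 min room temperature) followed 24 hr compound treatment at 37 C of rPXR cells plated 2,000 per well and preincubated 5hr; qHTS format with compounds delivered in DMSO.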

Experiment [7] deals with Nuclear receptor subfamily 1 group I member 2 (Homo sapiens) (UniProt O75469). The experiment is described as follows: CYP3A4 induction through human pregnane X receptor (PXR) by small molecules, qHTS assay (AID 1346984). Note: nearly all actives have a fitted effect of over 40% in size. The method, boiled down:
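Induction measured in HepG2-based DPX-2 cells co-expressing human PXR and a CYP3A4 promoter-driven luciferase. After a 24-hour compound exposure, cells received CYP3A4 luciferin substrate at 3uM final for 3 hours, and light output was then recorded.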

For experiment [8] the target is unchanged. Put plainly: Human pregnane X receptor (PXR) activation by small molecules, qHTS assay (AID 1346985). Note: nearly all actives have a fitted effect of over 40% in size. The method in brief:
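DPX-2 cells (HepG2 co-transfected with a PXR response element and a CYP3A4-promoter luciferase construct) were seeded at 2,000 per well, rested 5 hr at 37C, then exposed to DMSO-dissolved compounds for 24 hr. Activation was read as luciferase luminescence.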

The target of experiment [9] is Acetylcholinesterase (Homo sapiens) (UniProt P22303). Put plainly: Acetylcholinesterase (AChE) small molecule antagonists: enzyme-based qHTS assay (AID 1347397; calls by dose curve; note: nearly all actives have a fitted effect of over 55% in size). The following applies: Potency: AChE enzyme activity inhibition. The method in brief:
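First, recombinant human AChE (50 mU/mL as dispensed) received test compound or DMSO. Second, plates stood 30 min at room temperature. Third, DTNB and acetylthiocholine were added, followed by 10 min at room temperature and colorimetric detection.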

For experiment [10] the target is unchanged. The experiment is described as follows: Acetylcholinesterase (AChE) small molecule antagonists: fluorescence cell-based qHTS assay (AID 1347398; calls by dose curve; note: nearly all actives have a fitted effect of over 50% in size). The conditions noted are these: Potency: AChE activity. The method in brief:
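Homogeneous quantitative HTS format. SH-SY5Y cells seeded at 2,000 per well settle overnight at 37 C. Compound pretreatment runs 30 min (37 C, 5% CO2); substrate/probe mix then reacts 40 min at RT before reading 490/520 nm.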

Experiment [11] has the same target. The experiment is described as follows: Acetylcholinesterase (AChE) small molecule antagonists: enzyme-based qHTS assay with human liver microsomes (AID 1347399; calls by dose curve; note: nearly all actives have a fitted effect of over 60% in size). The conditions noted are these: Potency: qHTS inhibition. The method in brief:
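Recombinant human AChE (50 mU/mL in the enzyme mix) and human liver microsomes (0.25 mg/mL final) were preincubated with compound and NADPH (0.25 mg/mL final) for 30 min at 37 C. Acetylthiocholine/DTNB was then added; thiocholine was read colorimetrically after 10 min at room temperature.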

Experiment [12] concerns the target Cytochrome P450 2D6 (Homo sapiens) (UniProt P10635). The experiment is described as follows: Cytochrome P450 Family 2 Subfamily D Member 6 (CYP2D6) small molecule antagonists: luciferase reporter qHTS assay (AID 1671196). Note: nearly all actives have a fitted effect of over 50% in size. Note: potency is the fitted concentration of half-maximal effect. The method, boiled down: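 Test chemicals meet CYP2D6 plus proluciferin substrate (10 min, RT); NADPH regenerating solution then drives turnover for 1 h. Detection reagent halts the reaction; luminescence measured after 20 min.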
(In general: In a reporter assay the amount or activity of a reporter protein is the signal.)

In experiment [13] the target is Cytochrome P450 2C19 (Homo sapiens) (UniProt P33261). The experiment is described as follows: Cytochrome P450 Family 2 Subfamily C Member 19 (CYP2C19) small molecule antagonists: luciferase reporter qHTS assay (AID 1671197). Note: nearly all actives have a fitted effect of over 65% in size. Note: potency is the fitted concentration of half-maximal effect. The method in brief: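 Relative luminescence units recorded 20 min after the detection reagent stopped a 1 h, 37C CYP2C19 reaction on proluciferin substrate, which was started by NADPH regeneration following 10 min room-temperature compound preincubation; ketoconazole positive control.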

Experiment [14] has as its target Cytochrome P450 2C9 (Homo sapiens) (UniProt P11712). Put plainly: Cytochrome P450 Family 2 Subfamily C Member 9 (CYP2C9) small molecule antagonists: luciferase reporter qHTS assay (AID 1671198). Note: nearly all actives have a fitted effect of over 50% in size. Note: potency is the fitted concentration of half-maximal effect. The method, boiled down: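 Enzyme-substrate mix preincubated with compound 10 min at room temperature; reaction started with NADPH regeneration solution, 1 h 37C. Luminescent luciferin product read after 20 min detection reagent.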

The target of experiment [15] is Cytochrome P450 1A2 (Homo sapiens) (UniProt P05177). The experiment is described as follows: Cytochrome P450 Family 1 Subfamily A Member 2 (CYP1A2) small molecule antagonists: luciferase reporter qHTS assay (AID 1671199). Note: nearly all actives have a fitted effect of over 50% in size. Note: potency is the fitted concentration of half-maximal effect. The method, boiled down:
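Steps: enzyme-substrate mix dispensed; test compounds and furafylline control pinned in; 10 min room temperature; NADPH regeneration solution added, 1 h; reaction stopped with luciferin detection reagent; luminescence read after 20 min.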

Experiment [16] concerns the target Cytochrome P450 3A4 (Homo sapiens) (UniProt P08684). Put plainly: Cytochrome P450 Family 3 Subfamily A Member 4 (CYP3A4) small molecule antagonists: luciferase reporter qHTS assay (AID 1671201). Note: nearly all actives have a fitted effect of over 50% in size. Note: potency is the fitted concentration of half-maximal effect. The method, boiled down:
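qHTS, 1536-well. CYP3A4 + proluciferin substrate, cpd 10 min RT → NADPH regen 1 h RT → detection reagent 20 min → luminescence (RLU). Ketoconazole positive control.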

Experiment [17] can be described thus: Caspase-3/7 induction in CHO-K1 cells by small molecules, qHTS assay (AID 1346980). Note: nearly all actives have a fitted effect of over 15% in size. The method in brief: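 Luminescent Caspase-Glo 3/7 read (30min, room temperature) quantified apoptosis induction. Cells were wild-type CHO-K1, treated with compound for 17hr at 37 C and 5% CO2.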
For experiment [18], the target named is Acetylcholinesterase (Homo sapiens) (UniProt P22303). The experiment is described as follows: Acetylcholinesterase (AChE) small molecule antagonists: colormetric cell-based qHTS assay (AID 1347395; calls by dose curve; note: nearly all actives have a fitted effect of over 30% in size). The method in brief: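 Cells (SH-SY5Y, 2,000 per well) are seeded and left overnight at 37 C. Compound is added for 30 min, then DTNB and acetylthiocholine for a further 90 min at 37 C before absorbance-based thiocholine detection.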

The target in experiment [19] is Voltage-gated inwardly rectifying potassium channel KCNH2 (Homo sapiens) (UniProt Q12809). The experiment is described as follows: Human Ether-a-go-go-Related Gene (hERG) channel small molecule antagonists: fluorescence cell-based qHTS assay (AID 1671200). The method in brief: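 Fluorescence at 540 nm emission (480 nm excitation) was recorded kinetically for 2 min at 1-second intervals once the thallium-containing stimulus reached cells previously loaded with FluxOR II dye.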
In general terms: hERG is a cardiac potassium channel; its block is linked to QT prolongation.

Values without a mark were called inactive. Inconclusive results are not listed. Activity calls are given as the source filed them. Unless noted, calls come from the whole dose curve; as a rule, active = well fitted curve in the direction sought with a large enough effect in the repeat runs; inconclusive = weak or mixed curves; inactive = no such curve, though single readings can be large; an effect the other way counts as inactive or inconclusive.
% is set by controls: 0 for no effect and ±100 for the full control effect.

Chain of Cytochrome P450 2C9 (Homo sapiens) (P11712 whole entry, looked up): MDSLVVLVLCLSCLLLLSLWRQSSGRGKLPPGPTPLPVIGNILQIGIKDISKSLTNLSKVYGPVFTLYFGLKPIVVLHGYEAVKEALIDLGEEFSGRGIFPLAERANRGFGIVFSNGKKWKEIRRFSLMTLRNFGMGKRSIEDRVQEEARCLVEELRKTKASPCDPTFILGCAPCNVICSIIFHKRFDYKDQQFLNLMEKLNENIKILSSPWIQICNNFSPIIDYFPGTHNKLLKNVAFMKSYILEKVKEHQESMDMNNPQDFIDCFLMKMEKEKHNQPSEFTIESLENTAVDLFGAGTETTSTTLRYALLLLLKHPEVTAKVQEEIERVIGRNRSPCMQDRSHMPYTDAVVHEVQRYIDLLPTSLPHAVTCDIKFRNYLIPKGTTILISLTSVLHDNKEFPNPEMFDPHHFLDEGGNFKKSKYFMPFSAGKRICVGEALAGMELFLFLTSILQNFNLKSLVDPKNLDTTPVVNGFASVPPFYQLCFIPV
Chain of Cytochrome P450 2C19 (Homo sapiens) (P33261 whole entry, looked up): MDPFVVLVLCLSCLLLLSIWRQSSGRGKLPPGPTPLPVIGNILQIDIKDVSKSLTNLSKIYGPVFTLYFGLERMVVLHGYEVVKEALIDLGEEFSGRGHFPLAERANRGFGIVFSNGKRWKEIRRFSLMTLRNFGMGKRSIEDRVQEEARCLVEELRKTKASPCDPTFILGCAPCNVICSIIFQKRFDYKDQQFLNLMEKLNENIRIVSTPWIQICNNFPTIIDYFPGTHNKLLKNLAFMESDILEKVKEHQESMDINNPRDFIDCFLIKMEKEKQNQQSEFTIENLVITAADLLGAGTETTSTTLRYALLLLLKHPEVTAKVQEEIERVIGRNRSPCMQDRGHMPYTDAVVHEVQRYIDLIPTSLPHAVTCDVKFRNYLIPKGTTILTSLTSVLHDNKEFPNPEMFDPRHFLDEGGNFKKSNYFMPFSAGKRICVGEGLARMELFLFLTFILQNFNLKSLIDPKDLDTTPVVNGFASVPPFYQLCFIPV
Chain of Cytochrome P450 3A4 (Homo sapiens) (P08684 whole entry, looked up): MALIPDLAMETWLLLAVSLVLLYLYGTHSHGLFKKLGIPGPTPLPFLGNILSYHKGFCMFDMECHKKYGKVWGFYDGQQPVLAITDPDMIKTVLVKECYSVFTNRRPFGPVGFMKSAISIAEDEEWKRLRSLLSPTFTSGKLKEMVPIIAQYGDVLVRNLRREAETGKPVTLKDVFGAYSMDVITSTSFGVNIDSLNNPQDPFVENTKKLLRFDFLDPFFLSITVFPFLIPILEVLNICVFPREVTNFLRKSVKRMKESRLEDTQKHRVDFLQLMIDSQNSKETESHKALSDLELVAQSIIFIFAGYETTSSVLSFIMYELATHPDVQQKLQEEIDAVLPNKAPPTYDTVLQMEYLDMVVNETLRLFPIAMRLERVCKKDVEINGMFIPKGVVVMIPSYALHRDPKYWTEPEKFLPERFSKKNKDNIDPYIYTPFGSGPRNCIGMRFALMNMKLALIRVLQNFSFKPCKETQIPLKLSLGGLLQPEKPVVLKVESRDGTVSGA
Chain of Voltage-gated inwardly rectifying potassium channel KCNH2 (Homo sapiens) (Q12809 whole entry, looked up): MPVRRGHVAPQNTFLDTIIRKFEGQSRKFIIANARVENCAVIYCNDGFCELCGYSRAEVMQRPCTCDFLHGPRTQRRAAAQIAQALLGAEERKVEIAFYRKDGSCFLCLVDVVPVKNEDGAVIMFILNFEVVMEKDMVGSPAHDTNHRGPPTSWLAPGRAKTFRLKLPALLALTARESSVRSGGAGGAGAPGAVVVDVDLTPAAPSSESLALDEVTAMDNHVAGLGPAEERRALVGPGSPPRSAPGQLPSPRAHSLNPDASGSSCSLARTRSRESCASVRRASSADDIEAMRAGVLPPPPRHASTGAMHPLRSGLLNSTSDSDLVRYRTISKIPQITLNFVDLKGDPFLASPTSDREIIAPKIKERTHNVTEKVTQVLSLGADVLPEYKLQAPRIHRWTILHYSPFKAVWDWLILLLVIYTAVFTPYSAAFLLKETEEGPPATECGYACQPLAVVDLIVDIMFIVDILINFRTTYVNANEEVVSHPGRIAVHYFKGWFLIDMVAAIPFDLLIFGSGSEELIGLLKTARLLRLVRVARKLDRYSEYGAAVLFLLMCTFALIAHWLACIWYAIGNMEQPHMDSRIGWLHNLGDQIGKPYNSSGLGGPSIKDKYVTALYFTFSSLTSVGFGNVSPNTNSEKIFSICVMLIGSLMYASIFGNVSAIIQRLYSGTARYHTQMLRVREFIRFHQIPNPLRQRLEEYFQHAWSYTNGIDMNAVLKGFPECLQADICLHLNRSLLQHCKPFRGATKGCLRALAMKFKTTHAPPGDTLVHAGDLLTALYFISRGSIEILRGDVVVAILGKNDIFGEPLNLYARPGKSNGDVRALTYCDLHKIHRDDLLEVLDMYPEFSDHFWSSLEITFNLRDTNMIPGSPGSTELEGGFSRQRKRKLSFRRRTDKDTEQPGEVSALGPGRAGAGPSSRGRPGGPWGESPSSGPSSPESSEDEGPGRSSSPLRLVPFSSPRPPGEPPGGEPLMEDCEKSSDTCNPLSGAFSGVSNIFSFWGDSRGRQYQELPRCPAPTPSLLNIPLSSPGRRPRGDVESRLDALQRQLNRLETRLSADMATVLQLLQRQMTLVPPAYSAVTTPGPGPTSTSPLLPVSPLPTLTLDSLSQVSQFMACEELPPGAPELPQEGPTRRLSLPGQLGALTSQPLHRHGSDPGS
Chain of Cytochrome P450 1A2 (Homo sapiens) (P05177 whole entry, looked up): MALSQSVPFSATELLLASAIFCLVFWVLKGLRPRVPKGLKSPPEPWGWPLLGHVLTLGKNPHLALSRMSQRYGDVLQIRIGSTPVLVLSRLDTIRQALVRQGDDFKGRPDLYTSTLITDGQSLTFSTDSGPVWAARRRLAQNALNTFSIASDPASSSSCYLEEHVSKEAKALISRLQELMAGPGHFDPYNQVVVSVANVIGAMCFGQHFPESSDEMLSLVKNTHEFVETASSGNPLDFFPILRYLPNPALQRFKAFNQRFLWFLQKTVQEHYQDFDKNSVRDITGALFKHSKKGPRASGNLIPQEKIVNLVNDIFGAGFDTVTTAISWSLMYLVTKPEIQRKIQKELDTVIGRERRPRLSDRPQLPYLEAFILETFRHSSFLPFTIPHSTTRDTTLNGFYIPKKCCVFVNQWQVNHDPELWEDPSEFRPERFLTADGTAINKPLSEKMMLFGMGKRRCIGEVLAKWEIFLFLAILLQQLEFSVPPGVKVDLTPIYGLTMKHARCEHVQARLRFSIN
Chain of Nuclear receptor subfamily 1 group I member 2 (Homo sapiens) (O75469 whole entry, looked up): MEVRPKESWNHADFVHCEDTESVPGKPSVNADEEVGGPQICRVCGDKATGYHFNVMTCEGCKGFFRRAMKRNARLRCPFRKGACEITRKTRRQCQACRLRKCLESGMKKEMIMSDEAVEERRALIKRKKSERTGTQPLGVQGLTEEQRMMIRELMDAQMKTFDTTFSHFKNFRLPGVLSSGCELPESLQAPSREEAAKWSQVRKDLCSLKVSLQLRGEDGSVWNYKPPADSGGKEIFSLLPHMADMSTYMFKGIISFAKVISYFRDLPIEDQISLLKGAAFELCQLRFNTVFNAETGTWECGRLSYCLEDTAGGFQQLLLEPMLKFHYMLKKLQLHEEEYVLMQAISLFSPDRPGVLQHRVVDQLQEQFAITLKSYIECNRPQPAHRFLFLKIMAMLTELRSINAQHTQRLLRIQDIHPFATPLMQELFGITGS
Chain of Acetylcholinesterase (Homo sapiens) (P22303 whole entry, looked up): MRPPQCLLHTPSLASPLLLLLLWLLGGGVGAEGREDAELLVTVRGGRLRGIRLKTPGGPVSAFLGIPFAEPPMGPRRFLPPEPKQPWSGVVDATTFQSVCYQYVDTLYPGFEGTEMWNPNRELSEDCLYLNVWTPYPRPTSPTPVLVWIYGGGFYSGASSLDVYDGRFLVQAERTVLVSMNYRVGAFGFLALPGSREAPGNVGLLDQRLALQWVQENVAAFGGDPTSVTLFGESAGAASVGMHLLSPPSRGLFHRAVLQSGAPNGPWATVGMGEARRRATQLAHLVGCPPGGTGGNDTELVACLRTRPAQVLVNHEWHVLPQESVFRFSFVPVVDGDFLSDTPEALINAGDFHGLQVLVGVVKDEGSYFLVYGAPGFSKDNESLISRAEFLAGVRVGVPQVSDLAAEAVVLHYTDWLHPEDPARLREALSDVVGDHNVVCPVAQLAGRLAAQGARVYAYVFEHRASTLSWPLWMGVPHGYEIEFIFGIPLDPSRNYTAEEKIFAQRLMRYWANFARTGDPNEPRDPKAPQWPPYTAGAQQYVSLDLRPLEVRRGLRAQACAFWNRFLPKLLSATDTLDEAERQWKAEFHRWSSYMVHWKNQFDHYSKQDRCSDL
Chain of Cytochrome P450 2D6 (Homo sapiens) (P10635 whole entry, looked up): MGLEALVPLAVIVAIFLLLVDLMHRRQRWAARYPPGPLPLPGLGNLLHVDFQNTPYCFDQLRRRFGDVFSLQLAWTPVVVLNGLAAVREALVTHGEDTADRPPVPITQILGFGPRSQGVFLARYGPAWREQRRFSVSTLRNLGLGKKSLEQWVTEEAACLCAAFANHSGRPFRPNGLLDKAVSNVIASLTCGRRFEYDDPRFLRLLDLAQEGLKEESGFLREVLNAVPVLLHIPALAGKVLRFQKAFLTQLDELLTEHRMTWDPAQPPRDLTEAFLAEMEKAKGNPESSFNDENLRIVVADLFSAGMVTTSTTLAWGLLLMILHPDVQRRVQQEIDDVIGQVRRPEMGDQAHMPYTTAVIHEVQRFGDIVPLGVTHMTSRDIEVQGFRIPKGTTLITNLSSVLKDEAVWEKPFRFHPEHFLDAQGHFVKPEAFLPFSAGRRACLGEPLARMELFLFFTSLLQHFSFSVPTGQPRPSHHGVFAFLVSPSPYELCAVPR

Turning to `CN1C(=O)[C@@H](NC(=O)c2cc3ccccc3[nH]2)N=C(c2ccccc2)c2ccccc21`, the Potency entry in experiment [1], in [2], in experiment [3], in [4], in experiment [5] and in experiment [7] was “inactive” each time. Moreover, the Potency entry in experiment [8], in [9], in experiment [10], in [11], in experiment [12] and in experiment [13] was “inactive” each time. The Potency result in experiment [15] and in experiment [16] was “inactive” each time. Further, the max activation in experiment [6] was -0.0388%. Also, in experiment [14], the Potency is 4.9 µM (active).

Consider `COc1cnc(OC)n2nc(NS(=O)(=O)c3c(OCC(F)F)cccc3C(F)(F)F)nc12`, for which the Potency entry in experiment [1], in experiment [2], in [3], in experiment [17], in experiment [5] and in experiment [18] was “inactive” throughout. In addition, the Potency entry in experiment [9], in experiment [10], in experiment [11], in experiment [12] and in experiment [19] was “inactive” each time. The Potency in [14] was 35.6 µM (active).

As for `CC(Cc1ccc(O)cc1)NCC(O)c1cc(O)cc(O)c1` (configuration not stated), the Potency result in experiment [1], in experiment [2], in experiment [3], in [4], in experiment [5] and in experiment [7] was “inactive” in each case. Further, the Potency entry in experiment [8], in [13], in experiment [14], in experiment [15], in experiment [19] and in [16] was “inactive” in each case. For the same compound, in experiment [6], the max activation was -1.7%. In experiment [12], the Potency is 9.77 µM (active).

On to `O=Cc1ccccc1`, for which the Potency result in experiment [1], in experiment [2], in experiment [3], in experiment [4], in experiment [5] and in experiment [18] was “inactive” in each case. The Potency result in [9], in experiment [10], in experiment [11], in [12], in experiment [13] and in experiment [14] was “inactive” each time. Further, the Potency result in experiment [15], in experiment [19] and in experiment [16] was “inactive” throughout.

On to `CC(Cc1ccc2c(c1)OCO2)NO` (configuration not stated), for which the Potency entry in experiment [1], in [2], in experiment [17], in experiment [4], in experiment [5] and in experiment [18] was “inactive” in each case. In addition, the Potency entry in experiment [9], in experiment [10], in experiment [11] and in experiment [19] was “inactive” throughout. For the same compound, the Potency in experiment [12] is 38.6 µM (active); in [13] it was 48.6 µM (active); in [14] it was 34.4 µM (active); in experiment [15] it was 6.11 µM (active).

As to `Nc1nc(N)c(N)c(N)n1`, the Potency entry in experiment [1], in experiment [2], in experiment [17], in experiment [5], in [18] and in experiment [9] was “inactive” each time. For the same compound, the Potency result in experiment [10], in experiment [11], in experiment [12], in experiment [14], in [19] and in [16] was “inactive” in each case. Besides, the Potency in [15] is 35.7 µM (active).

In the case of `CCC1COC(Cn2cncn2)(c2ccc(Cl)cc2Cl)O1` (configuration not stated), the Potency entry in [1], in experiment [2], in [17], in experiment [4], in [18] and in [9] was “inactive” in each case. In addition, the Potency entry in experiment [10] and in [11] was “inactive” each time. Further, the Potency was 19.3 µM (active) in experiment [5]; 0.317 µM (active) in experiment [13]; 6.33 µM (active) in experiment [14]; 28.3 µM (active) in [15]; 0.0894 µM (active) in experiment [16].
